A short description of assay [1]: CCTE_Simmons_MITO_basal_resp_rate: CCTE's HepG2 Seahorse XF Respirometric Screening Assay at Basal Respiratory State, Simmons Lab (AID 2284001). Particulars: actives raise or lower the signal. The procedure, abridged:
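Basal-phase OCR of HepG2 cells on a Seahorse XF96, analysed by bidirectional fit relative to DMSO vehicle; chemicals at 7 concentrations, 125 nM–100 uM final; three biological replicates; fenpyroximate and 2,4-dinitrophenol positive controls.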

A short description of assay [2]: CCTE_Simmons_MITO_max_resp_rate: CCTE's HepG2 Seahorse XF Respirometric Screening Assay at Maximal Respiratory State [uncoupled], Simmons Lab (AID 2284002). Particulars: actives raise or lower the signal. In short, it runs like this:
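HepG2 oxygen consumption measured on Seahorse XF after FCCP uncoupling, following test compound injection; 7 concentrations from 125 nM to 100 uM final. Readings every 6 min over 72 min, three biological replicates; bidirectional fit versus DMSO.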

Assay [3] in a line: CCTE_Simmons_MITO_inhib_resp_rate: CCTE's HepG2 Seahorse XF Respirometric Screening Assay at Inhibited Respiratory State [full ETC block], Simmons Lab (AID 2284006). Particulars: actives raise or lower the signal. In short, it runs like this:
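Test chemicals at seven final concentrations (125 nM–100 uM) in three biological replicates, with DMSO as vehicle. HepG2 oxygen consumption was then tracked on a Seahorse XF96 for 72 min through FCCP and rotenone/antimycin A phases, with the inhibited-phase rate as the endpoint.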

Assay [4] can be described thus: CCTE_Simmons_MITO_viability: CellTiter-Glo Viability Assessment for CCTE's HepG2 Seahorse XF Respirometric Screening Assay [post-hoc], Simmons Lab (AID 2284007; active = hit-call score of the fitted dose curve at least 0.9, where 1 is the maximum;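 note: cells exposed to chemical for 90 min before the ATP read; actives lower ATP signal relative to DMSO baseline meaning reduced viability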). In short, it runs like this:
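Post-hoc viability check on the HepG2 respirometry plates: luciferase-based ATP signal measured once, after 90 min compound exposure spanning 125 nM–100 uM final. Activity was referenced to DMSO as baseline.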
For orientation: ATP-based viability assays read luminescence as a measure of living cells.

Assay [5] in a line: CCTE_Shafer_MEA_acute_spike_number: CCTE's Neural Acute Assay for Total Number of Spikes, Shafer Lab (AID 2284008).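 For AC50: curve fitted for decrease in spike count so AC50 reflects inhibitors.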 The procedure, abridged:
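Rat primary cortical neurons on 48-well MEA plates, DIV 13 or 15, at 37 C. 40 min baseline then 40 min with compound (0.03-40 uM); spikes detected at 8x rms noise, expressed as percent change from baseline.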

Assay [6] is described as follows: CCTE_Shafer_MEA_acute_firing_rate_mean: CCTE's Neural Acute Assay for Mean Firing Rate, Shafer Lab (AID 2284009).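 Note: analyzed for loss of signal so actives lower firing rate relative to DMSO.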 The procedure, abridged: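 Rat cortical neuron cultures matured to DIV 13 or 15, equilibrated 20 min at 37 C, then recorded 40 min for baseline. Compound (0.03-40 uM) added and a further 40 min recorded; percent change in mean firing rate calculated per well.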

Assay [7] in a line: CCTE_Harrill_HTTr_Viability_MCF7: CCTE's 6-hour Cell Viability Assessment for the High-Throughput Transcriptomics (HTTr) Platform, in MCF-7 cells cultured in DMEM + 10% fetal bovine serum, Harrill Lab (AID 2284010). The procedure, abridged: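 Eight-point concentration series, six-hour exposure. Propidium iodide exclusion imaged to assess membrane integrity as a cytotoxicity readout; bidirectional fitting was done with DMSO as negative control and activity baseline.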

Assay [8] in a line: CCTE_Harrill_HTTr_Apoptosis_MCF7: CCTE's 6-hour Apoptosis Assessment for the High-Throughput Transcriptomics (HTTr) Platform, in MCF-7 cells cultured in DMEM + 10% fetal bovine serum, Harrill Lab (AID 2284011). In short, it runs like this: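 MCF-7 cells in DMEM + 10% FBS exposed 6 h to chemicals over an eight-point dilution series. Caspase-3/7 activation imaged by high-content CellEvent Green staining; fitted bidirectionally versus DMSO.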

Assay [9] in a line: CCTE_Harrill_HTTr_CellCount_MCF7: CCTE's Cell Proliferation Assessment for the High-Throughput Transcriptomics (HTTr) Platform, Harrill Lab (AID 2284012; active = hit-call score of the fitted dose curve at least 0.9, where 1 is the maximum;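 note: count of Hoechst-stained nuclei per well by high-content imaging in MCF-7 cells; cells exposed to compound for six hours; intended direction is loss of nuclei count meaning fewer cells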). In short, it runs like this:
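For this full-screen endpoint, MCF-7 cultures received eight compound dilutions for six hours. Well nuclei counts from Hoechst imaging were analyzed relative to DMSO.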

Assay [10] in a line: CCTE_Shafer_MEA_acute_burst_number: CCTE's Neural Acute Assay for Single-Electrode Bursts, Shafer Lab (AID 2284013). The procedure, abridged: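 Percent change in single-electrode burst number per well, from 40-min recordings taken before and after adding compound (0.03-40 uM) to primary rat cortical neurons on MEA plates at DIV 13 or 15, 37 C.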
The nature of assay [11]: CCTE_Shafer_MEA_acute_per_burst_spike_number_mean: CCTE's Neural Acute Assay for Average Number of Spikes Per Burst, Shafer Lab (AID 2284015).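 Note: hits are decreases in mean spikes per burst versus baseline.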 The procedure, abridged: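 Percent change in mean spikes per single-electrode burst is compared between a 40 min baseline and a 40 min recording with compound (0.03-40 uM). Cultures were rat cortical neurons on MEA plates at DIV 13 or 15, recorded at 37 C, with DMSO as the negative control.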

Assay [12] can be described thus: CCTE_Shafer_MEA_acute_interburst_interval_mean: CCTE's Neural Acute Assay for Mean Interburst Interval, Shafer Lab (AID 2284016).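 Note: percent change of mean interburst interval versus each well's own pre-dose baseline; curves fitted for decrease in interburst interval relative to DMSO.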 The procedure, abridged:
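Percent change in mean single-electrode interburst interval was calculated per well from 40 min recordings before and after compound (0.03-40 uM). Recordings were made at 37 C on rat cortical cultures at DIV 13 or 15, with spikes detected at 8x rms threshold.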

Assay [13] can be described thus: CCTE_Shafer_MEA_acute_burst_percentage_mean: CCTE's Neural Acute Assay for Percentage of Spikes in a Burst, Shafer Lab (AID 2284017).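 For AC50: curve fitted for loss of signal so potency reflects decreased burst percentage.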 In short, it runs like this:
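Well-level mean burst percentage from a 40-min recording after compound (0.03-40 uM) expressed as percent change from a 40-min baseline at 37C. Cultures: primary rat cortical neurons on MEA, dosed on DIV 13 or 15; fitted downward relative to DMSO.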

A short description of assay [14]: CCTE_Shafer_MEA_acute_burst_percentage_std: CCTE's Neural Acute Assay for Standard Deviation of Burst Percentage, Shafer Lab (AID 2284018).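 Note: fitted in the negative direction so actives lower burst percentage SD.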 In short, it runs like this: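 Rat primary cortical neurons on 48-well MEAs, DIV 13 or 15, 37 C. 40-min baseline then 40-min recording with compound (0.03-40 uM); well-level SD of per-electrode burst spike percentage, expressed as percent change from baseline.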

Assay [15] in a line: CCTE_Shafer_MEA_acute_per_network_burst_spike_number_mean: CCTE's Neural Acute Assay for Average Number of Spikes in a Network Burst, Shafer Lab (AID 2284019).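 For AC50: curve fitted for loss of signal so actives reduce spikes per network burst.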 In short, it runs like this: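 Rat cortical cultures, DIV 13/15; spike threshold 8x rms noise, 300-5000 Hz band-pass, 12.5 kHz sampling; wells need >/= 10 active electrodes. Compound 0.03-40 uM, 40 min, 37 C; % change vs own baseline, DMSO negative control.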

Assay [16] in a line: CCTE_Shafer_MEA_acute_per_network_burst_spike_number_std: CCTE's Neural Acute Assay for Standard Deviation of Number of Spikes in a Network Burst, Shafer Lab (AID 2284020).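 Note: fitted for decrease in spike-number SD versus DMSO so actives lower it.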 The procedure, abridged: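 Rat cortical cultures, DIV 13/15, 37 C; 20-min stabilisation, 40-min baseline, compound 0.03-40 uM, 40-min re-record. Spikes detected at 8x rms noise (300-5000 Hz band-pass). Readout: % change from baseline in per-burst spike-number SD.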

Assay [17] has as its target Nucleoli Translocation, AR (gene 367) (UniProt P10275). Kind of assay: UPITT_HCI_U2OS_AR_TIF2_Nucleoli_Antagonist: University of Pittsburgh U2OS Androgen Receptor-Transcriptional Intermediary Factor 2 (AR-TIF2) Antagonism High Content Imaging Assay for Nucleoli Translocation (AID 2283997; active = hit-call score of the fitted dose curve at least 0.9, where 1 is the maximum). The procedure, abridged: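 Compounds are added at 20 uM final concentration in 0.2% DMSO to U2OS cells carrying AR-RFP and TIF2-GFP fusions. Nucleolar AR-RFP fluorescence is then quantified by automated imaging. Antagonism is fitted positively against DHT baseline.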

The target is the same in assay [18]. The assay is described as follows: UPITT_HCI_U2OS_AR_TIF2_Nucleoli_Agonist: University of Pittsburgh U2OS Androgen Receptor-Transcriptional Intermediary Factor 2 (AR-TIF2) Agonism High Content Imaging Assay for Nucleoli Translocation (AID 2283998; active = hit-call score of the fitted dose curve at least 0.9, where 1 is the maximum). The procedure, abridged:
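U2OS cells expressing RFP-tagged human AR and GFP-tagged TIF2; red fluorescence in nucleoli quantified by high-content imaging. Primary screen at 20 uM final (0.2% DMSO); concentration-response 0.195–50 uM (0.5% DMSO), fitted upward versus DMSO.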

Assay [19] has as its target Ratio of Nucleoli Translocation and Cytoplasm, AR (gene 367) (UniProt P10275). Kind of assay: UPITT_HCI_U2OS_AR_TIF2_Nucleoli_Cytoplasm_Ratio_Agonist: University of Pittsburgh U2OS Androgen Receptor-Transcriptional Intermediary Factor 2 (AR-TIF2) Agonism High Content Imaging Assay for Ratio of Nucleoli Translocation and Cytoplasm (AID 2284000; active = hit-call score of the fitted dose curve at least 0.9, where 1 is the maximum;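 note: hits raise the red nucleolar to cytoplasm ratio above vehicle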). The procedure, abridged: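 Human osteosarcoma U2OS line, AR-RFP plus TIF2-GFP; compounds 0.195–50 uM final, 0.5% DMSO. Readout: nucleolar/cytoplasmic RFP ratio by HCI, positive direction vs DMSO baseline.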

Results filed as inconclusive are left out. The source made the active and inactive calls. Rule for the calls, unless noted: active = hit-call score of the fitted dose curve at least 0.9, where 1 is the maximum; inactive = score below 0.9.

Chain of Nucleoli Translocation, AR (gene 367) (P10275 whole entry, looked up, the tested form may be a part): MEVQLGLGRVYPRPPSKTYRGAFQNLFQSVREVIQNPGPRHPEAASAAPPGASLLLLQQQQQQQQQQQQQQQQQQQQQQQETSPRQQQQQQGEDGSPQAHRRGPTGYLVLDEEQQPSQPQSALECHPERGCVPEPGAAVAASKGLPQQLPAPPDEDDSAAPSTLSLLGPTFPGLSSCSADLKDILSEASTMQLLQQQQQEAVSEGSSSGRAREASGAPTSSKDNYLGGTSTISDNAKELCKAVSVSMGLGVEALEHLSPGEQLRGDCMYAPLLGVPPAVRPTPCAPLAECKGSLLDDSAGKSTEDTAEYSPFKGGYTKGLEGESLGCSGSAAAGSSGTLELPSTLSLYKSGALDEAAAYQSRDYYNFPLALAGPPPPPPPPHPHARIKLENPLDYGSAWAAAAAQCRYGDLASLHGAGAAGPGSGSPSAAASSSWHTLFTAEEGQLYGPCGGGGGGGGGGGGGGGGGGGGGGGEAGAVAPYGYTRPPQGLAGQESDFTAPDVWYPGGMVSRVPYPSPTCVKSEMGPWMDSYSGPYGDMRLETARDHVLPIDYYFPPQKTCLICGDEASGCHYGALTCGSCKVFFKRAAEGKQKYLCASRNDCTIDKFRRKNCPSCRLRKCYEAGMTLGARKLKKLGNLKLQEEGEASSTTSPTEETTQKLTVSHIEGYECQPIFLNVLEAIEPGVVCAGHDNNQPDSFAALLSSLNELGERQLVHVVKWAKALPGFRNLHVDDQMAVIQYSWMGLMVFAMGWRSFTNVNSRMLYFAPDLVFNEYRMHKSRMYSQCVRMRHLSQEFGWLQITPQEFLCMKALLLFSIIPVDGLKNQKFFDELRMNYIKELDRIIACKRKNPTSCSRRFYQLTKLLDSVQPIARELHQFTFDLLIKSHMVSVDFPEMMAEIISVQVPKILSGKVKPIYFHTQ
Chain of Ratio of Nucleoli Translocation and Cytoplasm, AR (gene 367) (P10275 whole entry, looked up): as the sequence (P10275 whole entry, looked up, the tested form may be a part) above

Take `CCCN(CCOc1c(Cl)cc(Cl)cc1Cl)C(=O)n1ccnc1`: the half-maximal activity concentration (AC50) (in general, the concentration giving half of the maximal activity seen) in [1] was 11.2 µM (active); in assay [2], 18 µM (active); in [4] it was 13.6 µM (active); in assay [5], 1.26 µM (active); in assay [6], 1.24 µM (active); in assay [10], 1.56 µM (active). For the same molecule, the AC50 in [11] was 33.1 µM (active); in assay [13], 34.6 µM (active); in assay [15], 33.6 µM (active); in assay [16], 32.6 µM (active). Besides, the call in assay [3], in assay [7], in assay [8], in assay [9], in [12] and in assay [14] was inactive.

Consider `O=[N+]([O-])/N=C1\NCCN1Cc1ccc(Cl)nc1`, for which the molecule was called inactive in [17], in assay [18], in assay [19], in assay [5], in [6] and in assay [7]. Further, the result in assay [8], in assay [9], in assay [10], in assay [11], in assay [12] and in assay [13] was inactive. The molecule was called inactive in assay [14], in assay [15] and in [16].

`CC[C@H](C)[C@H]1O[C@]2(C=C[C@@H]1C)C[C@@H]1C[C@@H](C/C=C(\C)[C@@H](O[C@H]3C[C@H](OC)[C@@H](O[C@H]4C[C@H](OC)[C@@H](O)[C@H](C)O4)[C@H](C)O3)[C@@H](C)/C=C/C=C3\CO[C@@H]4[C@H](O)C(C)=C[C@@H](C(=O)O1)[C@]34O)O2` (tested in a mixture with another compound): the AC50 in [1] is 24.7 µM (active); in [2], 18 µM (active); in assay [5] it was 0.0048 µM (active); in [6] it was 0.00477 µM (active); in assay [10], 0.00721 µM (active); in assay [11] it was 0.00576 µM (active). Further, the AC50 in assay [13] is 0.0165 µM (active); in [14], 0.0752 µM (active); in assay [15] it was 0.0134 µM (active); in assay [16], 0.00528 µM (active). In addition, the outcome in assay [3], in [7], in assay [8], in assay [9] and in assay [12] was inactive.

As for `CC(C)(C)C(O)C(Oc1ccc(Cl)cc1)n1cncn1` (stereo not drawn), the outcome in assay [7] and in [8] was inactive.

For `O=S(=O)(O)C(F)(F)C(F)(F)C(F)(F)C(F)(F)C(F)(F)C(F)(F)C(F)(F)C(F)(F)F`, the molecule was classed as inactive in assay [5], in [6], in [7], in assay [8], in assay [9] and in assay [10]. Moreover, the molecule was called inactive in [11], in [12], in assay [13], in assay [14], in assay [15] and in [16].

Take `CN1CSC(=S)N(C)C1`: the result in assay [7], in assay [8] and in [9] was inactive.

Consider `CCN(CC)C(=O)SCc1ccc(Cl)cc1`, for which the outcome in [7], in assay [8] and in [9] was inactive.

Take `O=C(NC(=O)c1c(F)cccc1F)Nc1ccc(OC(F)(F)C(F)OC(F)(F)F)c(Cl)c1` (stereo not drawn): the outcome in [7], in [8] and in assay [9] was inactive.

Consider `CNC(=O)CSP(=S)(OC)OC`, for which the molecule was classed as inactive in [5], in assay [6], in assay [7], in assay [8], in assay [9] and in assay [10]. Also, the molecule was called inactive in assay [11], in [12], in [13], in [14], in assay [15] and in [16].

Consider `CC(C)OC(=O)Nc1cccc(Cl)c1`, for which the AC50 in [5] was 10.2 µM (active); in [13] it was 20 µM (active); in assay [16] it was 25.2 µM (active). Further, the molecule was called inactive in [6], in [7], in assay [8], in assay [10], in [11] and in assay [12]. Also, the molecule was called inactive in assay [14] and in [15].

Turning to `Clc1ccccc1-c1nnc(-c2ccccc2Cl)nn1`, the molecule was called inactive in [5], in [6], in assay [7], in [8], in [10] and in assay [11]. In addition, the call in assay [12], in assay [13], in [14], in [15] and in assay [16] was inactive.

These data come from PubChem BioAssay (EPA / NIEHS).
